For 113 molecules, z-score results are on record in PubChem BioAssay AID488969 (Vanderbilt High Throughput Screening Facility, 2010).

In all, about 110,000 compounds were measured (“z-score”: median about -0.1, highest 2% from about 2 on). What follows is part of a selection rich in the highest values, with near analogues and random picks from the rest. Calls of active or inactive are those of the source.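 Rule for the calls: active = z-score in the third read window above 3 or below -3; inactive = the rest.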

The experiment deals with Metabotropic glutamate receptor 8 (Rattus norvegicus) (UniProt P70579). Briefly: rat mGluR8 modulators via GIRK flux, primary screen, cell-based, thallium flux, HTS (AID 488969). To be noted: HEK293 rat mGluR8, GIRK (G protein-gated inwardly rectifying potassium channel) thallium flux, FluoZin2; at 10 µM; stronger effect = higher value; submaximal glutamate (EC20) added with thallium.
Sequence of Metabotropic glutamate receptor 8 (Rattus norvegicus) (P70579 whole entry, looked up): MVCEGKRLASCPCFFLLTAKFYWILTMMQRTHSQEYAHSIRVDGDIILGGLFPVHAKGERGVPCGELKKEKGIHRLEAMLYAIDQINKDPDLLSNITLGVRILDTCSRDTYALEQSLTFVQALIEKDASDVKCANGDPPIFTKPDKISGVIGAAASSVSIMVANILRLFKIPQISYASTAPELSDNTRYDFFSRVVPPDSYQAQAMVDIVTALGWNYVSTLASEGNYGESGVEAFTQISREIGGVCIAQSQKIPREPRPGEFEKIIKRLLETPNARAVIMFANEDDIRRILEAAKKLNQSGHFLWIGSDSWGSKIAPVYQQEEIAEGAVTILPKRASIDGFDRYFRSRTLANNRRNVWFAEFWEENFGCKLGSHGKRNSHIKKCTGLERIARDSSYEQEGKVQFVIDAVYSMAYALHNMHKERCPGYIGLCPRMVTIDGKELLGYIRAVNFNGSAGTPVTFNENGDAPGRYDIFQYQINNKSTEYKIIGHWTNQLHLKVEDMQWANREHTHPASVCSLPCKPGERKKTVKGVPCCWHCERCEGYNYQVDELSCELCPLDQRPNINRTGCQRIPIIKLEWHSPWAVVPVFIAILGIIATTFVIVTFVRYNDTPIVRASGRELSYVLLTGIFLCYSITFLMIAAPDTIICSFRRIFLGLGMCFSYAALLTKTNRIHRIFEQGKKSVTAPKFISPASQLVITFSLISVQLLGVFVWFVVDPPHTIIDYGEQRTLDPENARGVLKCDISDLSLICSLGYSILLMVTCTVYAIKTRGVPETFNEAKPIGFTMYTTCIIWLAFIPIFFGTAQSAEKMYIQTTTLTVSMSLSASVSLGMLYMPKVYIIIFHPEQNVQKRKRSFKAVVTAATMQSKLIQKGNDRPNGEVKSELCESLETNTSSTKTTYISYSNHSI
As for `C=CCNC(=O)C1CC(=O)N(c2ccc(OCC(=O)Nc3ccc(OC)cc3)cc2)C1` (stereo not drawn), the z-score is -0.466. For `CC(C)=CCC/C(C)=C/C=N/NC(=O)c1ccc([N+](=O)[O-])cc1` the value was 1.52; for `CC(OC(=O)CN1C(=O)C2CCCCC2C1=O)C(=O)Nc1ncc(Cl)cc1Cl` (stereo not drawn), 0.031.

For the molecule `Cc1ccc(C)c(NC(=O)c2cc(-c3ccccc3)nn2-c2ccccc2)c1`, the z-score was determined as 2.08.

For the molecule `CCC(=O)NCC(=O)OCC(=O)c1ccccc1`, the z-score was -0.0257. In the case of `O=C1[C@@H]2[C@H](C(=O)N1Cc1ccco1)[C@H]1C=C[C@@H]2C1` it was -0.0939. For `Cc1ccc(C(=O)O/N=C/c2ccc3c(c2)OCO3)cc1` the value was -0.102. For `O=C(COC(=O)Cc1ccc(Cl)cc1Cl)NCCC1=CCCCC1` the value was -1.17.

As to `CCC(=O)Nc1c(C(=O)N2CCCCCC2)cnn1-c1ccc(C)c(C)c1`, the z-score was found to be 2.47. In the case of `Cc1ccc(-n2c(SCC(=O)Nc3cccc(S(=O)(=O)NC4=NCCCCC4)c3)nc3ccccc3c2=O)cc1` it was -0.48. For `Cc1ccc(C(O)CN2C3=NCCCN3c3ccccc32)cc1` (stereo not drawn) the value was 1.16; for `CCCN(CCC)CCNC(=O)CS(=O)Cc1nc(-c2ccc(C)cc2)oc1C` (stereo not drawn), 1.19; for `CCCN1CCC(NC(=O)Nc2ccccc2C(=O)OC)CC1`, -0.336. For `CCC(COC(=O)Nc1cccc(C)c1C)NC(=O)OCC(C)C` (stereo not drawn) the value was -0.549.

The molecule `O=C(Cc1cccs1)NCc1cccnc1` came in with a z-score of 0.742. In the case of `Cc1cccc(/C=N/n2c(-c3ccccn3)n[nH]c2=S)c1` it was -0.174; in that of `CCOC(=O)C1CCN(C(=O)C23CC4CC(CC(C4)C2)C3)CC1`, 0.212; in that of `CCOC(=O)NC1(C(F)(F)F)NC(=O)N(C2CCCCC2)C1=O` (stereo not drawn), 2.9. `Cc1cccc(N(C(=O)c2sc(C)nc2C)C(C(=O)NCc2ccco2)c2ccccc2)c1` (stereo not drawn) had a z-score of -1.18. Consider `CCOC(=O)NC1(NCC(C)C)Oc2ccccc2O1`, for which the z-score was -0.313. For `NS(=O)(=O)c1ccc(CCN2C(=O)/C(=C\c3ccc(Cl)cc3)SC2=S)cc1` the value was 0.283; for `Cc1cc(C)n(-c2nc3ccccc3nc2NCCc2ccccc2)n1`, -0.16; for `CC(=O)c1cccc(NC(=S)NC(=O)c2cccc(Cl)c2)c1`, 8.71 (active). In the case of `CS(=O)(=O)N(CC(=O)N1CCN(Cc2ccc3c(c2)OCO3)CC1)Cc1ccc(Cl)cc1` it was 0.174; in that of `COC(=O)C(C)Sc1nnc(Cc2cc(=O)[nH]c(=O)[nH]2)n1-c1ccc(OC)cc1` (stereo not drawn), 0.194. `Cc1c(C(=O)OCC(=O)N2CC(C)OC(C)C2)oc2ccc(Br)cc12` (stereo not drawn) showed a z-score of -0.32. In the case of `Cc1ccc(NC2=NC(=S)N(CC#N)C23CCCCC3)cc1` it was 3.98 (active). In the case of `CCOC(=O)C1=C(C)NC(=O)CC1c1ccccc1` (stereo not drawn) it was 0.409; in that of `COc1ccc(N(CC(O)CN2C(=O)NC(C)(C)C2=O)S(=O)(=O)c2ccccc2)cc1` (stereo not drawn), -0.294. For `C=CCN(CC=C)C(=S)NC(=O)c1ccc(-c2ccccc2)cc1`, the z-score is 11.4 (active).

Molecule `COc1ccc(NC(=O)c2cc(Cl)ccc2NC(=O)c2ccco2)c(OC)c1` returned a z-score of 0.354. In the case of `CCOC(=O)c1ccc(NC(=S)NCCC2=CCCCC2)cc1` it was -0.19; in that of `COc1cc(-n2c(C)nc3cc(C(=O)N4CCOCC4)ccc32)cc(OC)c1OC`, -0.458; in that of `CCN(CC)CCn1c(=S)[nH]c2cc3c(cc2c1=O)OCO3`, -0.565.

`Cc1ccc(C)c(-c2cc(C(=O)NCc3cccs3)c3ccccc3n2)c1` registered a z-score of -0.0338. In the case of `COc1ccc(-c2cc(C(F)(F)F)nc(SCC(N)=O)n2)cc1` it was 0.362; in that of `O=C(CCC(=O)OCC(=O)c1cccc([N+](=O)[O-])c1)Nc1cccc(Cl)c1Cl`, -0.0921. In the case of `COc1cc(/C=N/OCC(=O)Nc2ccc(OC(F)F)cc2)ccc1OCc1ccccc1` it was -0.0267; in that of `Cc1ccccc1C(=O)NC(=S)Nc1ccccc1C(F)(F)F`, 1.41; in that of `COc1ccc(-n2nnnc2SCC(=O)N2CCOCC2)cc1`, 3.28 (active). For `O=C(CC1Oc2ccccc2NC1=O)NC1CCCC1` (stereo not drawn) the value was -0.0976.

In turn, `O=C(O)c1cccc(Nc2ncnc3c2cnn3-c2ccccc2)c1` yielded a z-score of -1.14. `COc1ccc(/C=C2\CCn3c2nc2cc(C(=O)O)ccc2c3=O)cc1O` showed a z-score of -0.197.

Consider `CCCCCOc1ccc(C(=O)C(c2ccccc2)N2CCOCC2)cc1` (stereo not drawn), for which the z-score was 0.204.

The molecule `COc1ccc(-c2noc(-c3cc(C)cc(C)c3)n2)cc1OC` returned a z-score of 0.138. In the case of `Cc1ccc(NC2=C(Cl)C(=O)OC2NC(=O)c2ccccc2)cc1` (stereo not drawn) it was -0.201. In turn, `S=c1[nH]nc(-c2ccncc2)n1Cc1ccco1` registered a z-score of -0.198. The molecule `O=C(Cc1ccccc1)Nc1nc(-c2cccs2)cs1` had a z-score of 2.99. In the case of `O=C(c1cc(Cl)ccc1[N+](=O)[O-])n1cnc2ccccc21` it was -0.721; in that of `CN=Cc1nc(-c2ccccc2)oc1O`, 1.62. In the case of `CS(=O)(=O)Nc1ccc(C(=O)NC2CCCC2)cc1` it was -0.00695. In the case of `O=C1CC(c2ccc(S(=O)(=O)NCCOc3ccccc3)cc2)CN1` (stereo not drawn) it was 0.129; in that of `CCOC(=O)C1=C(Nc2ccccc2)CC(C)(O)C(C(=O)OCC)C1c1ccc(Cl)cc1` (stereo not drawn), -0.445. On to `COc1ccc(OC)c(CNC(=O)CCN2C(=O)COc3ccccc32)c1`, for which the z-score was found to be 0.307. For `CC(C)(C)NC(=O)C(c1ccncc1)N(C(=O)Cn1nnc(-c2cccs2)n1)C1CCCCC1` (stereo not drawn) the value was -0.081; for `C=C(C)CNC(=S)Nc1nc2c(cc1C(=O)OCC)CCCC2`, 3.56 (active); for `O=C(CSc1nc2c(cnn2-c2ccc(F)cc2)c(=O)[nH]1)N1CCOCC1`, 0.476. For `Cc1c(C(=O)Nc2ccccc2[N+](=O)[O-])csc1-c1ccccc1` the value was -0.152. `COc1ccc(C(=O)N/C(=C\c2cccc3ccccc23)C(=O)NCCc2c[nH]c3ccccc23)cc1OC`: the z-score is -1.59. In the case of `CC(C)OC(=O)c1c(N)n(CCCN2CCOCC2)c2nc3ccccc3nc12` it was -0.444. `OC1CCN(c2c3c(nc4cc(-c5ccc(Cl)cc5)nn24)CCC3)CC1` showed a z-score of -0.738. For `CCC(=O)c1ccc(N2CCCCCC2)c(F)c1` the value was -0.499; for `COc1cc(/C=C(\C#N)C(N)=O)ccc1OS(=O)(=O)c1ccc(C)cc1`, -0.309. `COCC(C)n1c(C)cc(C(=O)CSc2ccc(NC(C)=O)cc2)c1C` (stereo not drawn) had a z-score of 0.445. For `COc1ccc(C(=O)NC(=S)NNC(=O)CCc2ccccc2)cc1` the value was 3.38 (active); for `COc1ccc2ncc(S(=O)(=O)c3ccccc3)c(N3CCC4(CC3)OCCO4)c2c1`, -0.776; for `COc1ccc(C(=O)Cn2c(Br)nc3c2c(=O)n(C)c(=O)n3C)cc1OC`, -0.137. `CN(C)CCn1c(NC(=O)c2ccc(Cl)cc2)nc2ccccc21` displayed a z-score of 0.381. In the case of `CCCCn1c(N)c(C(=S)NC(=O)CC(C)C)c(=O)n(C)c1=O` it was 3.59 (active). Take `O=C(c1ccccc1)N1CCN(Cc2ccccc2)CC1`: the z-score was found to be -0.853. In the case of `CCOC(=O)c1cc2nc(-c3ccco3)cc(C(F)(F)F)n2n1` it was -1.72; in that of `CN(C(=O)COC(=O)C1CCN(S(=O)(=O)c2cccs2)CC1)C1CCS(=O)(=O)C1` (stereo not drawn), 0.776; in that of `S=c1[nH]nc(C2CCCCC2)n1/N=C/C(Cl)=C\c1ccccc1`, -0.0746. In the case of `COc1c(Cl)cc(Cl)cc1CNCCNCC(C)O` (stereo not drawn) it was 3.74 (active). In the case of `CCOc1ccc(NC(=O)CSc2nnc(C3CC3)n2N)cc1` it was 0.0098; in that of `COc1cc(C)c(-c2cc(C(=O)O)c(C)o2)cc1C(C)C`, -0.106; in that of `COc1nnc(-c2ccc(N3CCCCC3)c(NC(=O)C3CCCCC3)c2)c2ccccc12`, -0.3. `CN(C(=O)c1ccccn1)c1nnc(-c2cnccn2)s1` registered a z-score of -0.729.

For `CCCCNC(=S)NNC(=O)c1ccco1`, the z-score was found to be -0.0425. In the case of `CCc1ccc2oc(-c3cccc(N)c3)nc2c1` it was -0.135. For `Cc1ccc(OCC(=O)N/N=C/c2cccn2C)cc1` the value was 1.01; for `CC1=C(C(=O)OCC2CCCO2)C(c2ccc(C)o2)C2=C(CC(c3ccc(N(C)C)cc3)CC2=O)N1` (stereo not drawn), -0.22; for `O=C(NC(=S)N(CCc1ccccc1)CCc1ccccc1)c1ccco1`, -1.87. In turn, `Cc1cc2nc3c(nc2cc1C)C1(C(=O)N(C)C)CCC3(C)C1(C)C` (stereo not drawn) gave a z-score of -0.192. In the case of `CN(c1ccc(C(=O)NCCSCc2ccco2)cc1)S(C)(=O)=O` it was -0.396; in that of `CC(=O)CN1Cc2ccccc2/C1=N\C(=O)Nc1ccccc1`, 3.19 (active); in that of `Cc1ccccc1NC(=O)N(CCc1nc2ccccc2[nH]1)Cc1ccccc1`, -0.292. In the case of `CCOC(=O)c1ccc(NC(=O)c2ccccc2[N+](=O)[O-])cc1` it was -0.169; in that of `CCCc1cc(=O)n2[nH]c(-c3ccc(Br)cc3)cc2n1`, 3.04 (active); in that of `CC1(C)NC(=O)N(CC(O)COc2ccc(-c3ccc(C#N)cc3)cc2)C1=O` (stereo not drawn), 5.36 (active). For `OCc1cc(CO)c(O)c(CCc2ccccc2)n1` the value was 0.171; for `CC1CCN(c2cc(N3CCOCC3)c([N+](=O)[O-])cc2F)CC1`, 2.53; for `NNc1nc2c(F)cccc2s1`, 0.0402. In turn, `c1ccc(CSc2ncnc3c2cnn3Cc2ccccc2)cc1` returned a z-score of -0.473. For `Cc1nc2ccc(S(=O)(=O)NCC(=O)N3CCOCC3)cc2s1` the value was -0.0788. In the case of `Cc1ccc(C)c(NC(=S)NNC(=O)c2cc3c(s2)CCC(C)C3)c1` (stereo not drawn) it was 10.3 (active). Consider `CCOc1ccc(/C=C/C(=O)NCCc2ccc(OC)c(OC)c2)cc1`, for which the z-score stood at -0.114. As to `Cc1cc(NS(=O)(=O)c2ccc(NC(=O)Nc3ccccc3)cc2)no1`, the z-score was 0.82.

With `Cc1cc(C)cc(C(=O)NCC(=O)OCC(=O)N2c3ccccc3NC(=O)C2(C)C)c1`, the z-score was -0.138. In the case of `COc1ccc(-c2nnnn2C)cc1S(=O)(=O)NCCc1ccccc1` it was 1.29; in that of `COC(=O)[C@H](C)NC(=O)Nc1cc(OC)ccc1OC`, -0.238. For `COc1ccc(/C=C2\C(=O)NC(=S)N2C(=O)c2ccc(F)cc2)cc1` the value was 3.14 (active). For `CCC(CC)COC(=O)C(C#N)c1nc2ccccc2nc1N1CCN(CC)CC1` (stereo not drawn) the value was 2.72; for `CCN(c1ccccc1)S(=O)(=O)c1ccc(NC(=S)NC(=O)c2ccc(Br)o2)cc1`, 5.31 (active); for `CC(Nc1nc(N2CCCCC2)nc2ccccc12)c1ccccc1` (stereo not drawn), -2.21. Take `O=C(NC1(C(F)(F)F)NC(=O)N(C2CCCC2)C1=O)C1CC1` (stereo not drawn): the z-score came out at -0.129. For `COc1ccccc1NC(=O)CC1COc2ccccc2O1` (stereo not drawn) the value was 0.0423; for `CCC(C)Nc1nc(CN2CCOCC2)nc2sc3c(c12)CCC3` (stereo not drawn), -0.57; for `Cc1cc(C(=O)N2CCN(C(c3ccccc3)c3ccccc3)CC2)no1`, -0.079. Consider `CCCc1nc(SCC(=O)c2ccccc2)c2c(=O)n(C)c(=O)n(C)c2n1`, for which the z-score was 0.819. In the case of `O=C(Cc1csc(-c2ccccc2)n1)NCc1ccc(F)cc1` it was -0.252; in that of `CCOC(=O)C1CCCN(C(=O)c2cc(-c3ccccc3)on2)C1` (stereo not drawn), 3.22 (active). For `Nc1[nH]ncc1N=Nc1ccc(Cl)cc1` the value was -0.104.
